This is an account of results in publication PMC4336329 (PLoS ONE, 2015).

The campaign covered roughly 310,000 compounds. About 14,000 (4.5%) showed an effect of 50% or more. Effects have a minus sign here. The full list was thinned out, with strong results kept by preference.
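Further: peak tail current of the secondary pulse compared with the same well before compound.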

human ether-à-go-go-related gene (hERG) potassium channel, sequence (Q12809 whole entry, looked up): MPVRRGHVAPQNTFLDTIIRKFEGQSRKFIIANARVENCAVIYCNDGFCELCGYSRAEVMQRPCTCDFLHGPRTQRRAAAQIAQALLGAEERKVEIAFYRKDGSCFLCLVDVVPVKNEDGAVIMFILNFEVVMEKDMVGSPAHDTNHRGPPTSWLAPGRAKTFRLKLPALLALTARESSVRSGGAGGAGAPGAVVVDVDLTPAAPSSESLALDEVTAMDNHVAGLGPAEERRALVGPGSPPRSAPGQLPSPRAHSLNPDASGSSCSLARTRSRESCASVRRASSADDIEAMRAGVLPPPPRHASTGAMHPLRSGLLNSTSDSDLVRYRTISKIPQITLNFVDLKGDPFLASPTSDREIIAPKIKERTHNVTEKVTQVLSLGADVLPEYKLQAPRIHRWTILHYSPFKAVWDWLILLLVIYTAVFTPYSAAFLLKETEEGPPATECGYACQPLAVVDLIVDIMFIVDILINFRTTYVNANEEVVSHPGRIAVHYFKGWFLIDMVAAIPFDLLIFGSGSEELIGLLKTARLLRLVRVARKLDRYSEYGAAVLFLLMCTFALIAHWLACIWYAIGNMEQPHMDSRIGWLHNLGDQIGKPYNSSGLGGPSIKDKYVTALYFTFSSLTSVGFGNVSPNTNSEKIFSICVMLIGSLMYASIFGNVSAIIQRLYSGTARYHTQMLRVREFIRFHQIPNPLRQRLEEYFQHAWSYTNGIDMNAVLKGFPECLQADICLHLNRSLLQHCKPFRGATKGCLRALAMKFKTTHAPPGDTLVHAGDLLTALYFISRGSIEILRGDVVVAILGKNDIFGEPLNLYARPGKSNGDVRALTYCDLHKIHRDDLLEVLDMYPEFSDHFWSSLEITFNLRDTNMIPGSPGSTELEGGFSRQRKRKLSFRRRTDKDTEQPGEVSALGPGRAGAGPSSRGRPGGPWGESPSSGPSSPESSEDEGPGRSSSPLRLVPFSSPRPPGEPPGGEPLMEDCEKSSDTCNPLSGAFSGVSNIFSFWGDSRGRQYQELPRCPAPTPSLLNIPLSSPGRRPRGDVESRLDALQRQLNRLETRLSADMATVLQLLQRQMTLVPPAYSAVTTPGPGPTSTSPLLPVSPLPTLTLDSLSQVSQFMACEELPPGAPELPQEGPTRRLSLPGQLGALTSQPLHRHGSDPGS

This assay has as its target human ether-à-go-go-related gene (hERG) potassium channel (human, UniProt Q12809). The experiment in a line: primary screen, population patch clamp on CHO cells stably expressing hERG; higher = less effect of the substance.
Regarding `CC1CCc2sc(C(=O)NN)cc2C1` (centres unmarked), the “hERG current change (%, negative = inhibition) at 10uM” value was 21.1%.
The value for `C=CCNC(=O)/C(=C\c1ccc([N+](=O)[O-])cc1)NC(C)=O` was 2.33%.
For the compound `Cc1ccc(NC(=O)C[n+]2cc(-c3ccccc3)n3c2CCC3)c(C)c1.[Cl-]`, the “hERG current change (%, negative = inhibition) at 10uM” value is recorded as -9.62%.
As for `CCOC(=O)c1cc2c(ccn2-c2ccc(F)cc2)n1CC(=O)N1CCN(C(=O)c2ccco2)CC1`, the “hERG current change (%, negative = inhibition) at 10uM” value is on record as -26.1%.
The value for `CCC(=NCCCn1ccnc1)c1c(O)n(Cc2ccccc2)c(=O)[nH]c1=O` was -68%; that for `COc1cccc(OCC(O)CN2CCC(CN3C(=O)c4cccc5cccc(c45)C3=O)CC2)c1.Cl` (centres unmarked) was -72.3%.
The value for `CCC(=O)c1ccc(OCC(=O)OCC(=O)N2c3ccccc3NC(=O)C2(C)C)cc1` was 2.82%; that for `CCc1ccc(Nc2n[n+](-c3ccccc3)c(-c3ccc(N(CC)CC)cc3)s2)cc1.[Cl-]` was -36%; that for `Cc1cc(NC(=O)NC(=O)c2ccccc2)no1` was 23.1%.
For the compound `NC(=O)C(F)(F)C12OC3C4C5CC(C6C5C3C61)C42` (centres unmarked), the “hERG current change (%, negative = inhibition) at 10uM” value came out at 15.1%.
Take `COc1ccccc1-[n+]1c(C)cc(/C=C2\Sc3ccccc3N2C)cc1C.[I-]`: the “hERG current change (%, negative = inhibition) at 10uM” value is -69.6%.
Then `COc1ccc(Br)cc1CNC(C)c1ccccc1` (centres unmarked), with -19.8%; and `Cn1cnc(S(=O)(=O)N2CCN(c3ccccc3)CC2)c1`, with 17.3%; and `COc1ccc(/C=C(\NC(=O)c2ccccc2)C(=O)N2CCN(C)CC2)cc1`, with -76.3%.
The value for `CCOC(=O)N1CCN(C(=O)c2ccc(NS(C)(=O)=O)cc2)CC1` was -5.65%.
Then `COc1ccc(OC)c(C2=NS(=O)(=O)N(C)C(C(=O)NCc3cccs3)=C2)c1`, with -28%.
Consider `COc1ccc(/C=C(\NC(=O)c2ccc(OC)cc2)C(=O)N2CCCCC2)cc1`, for which the “hERG current change (%, negative = inhibition) at 10uM” value is on record as -3.21%.
With `COCCCn1c(Cc2csc(Nc3ccc(F)cc3)n2)nnc1SCC(N)=O`, the “hERG current change (%, negative = inhibition) at 10uM” value is -5.91%.
Turning to `Cl.c1ccc2c(Nc3nc(N4CCOCC4)c4ccccc4n3)cccc2c1`, the “hERG current change (%, negative = inhibition) at 10uM” value is reported as -6.79%.
Take `Cc1ccc(S(=O)(=O)Nc2cc(-c3nn(C)c(=O)c4ccccc34)ccc2N2CCOCC2)cc1`: the “hERG current change (%, negative = inhibition) at 10uM” value is reported as -57%.
Then `CC(C)c1nnc(NC(=O)c2nc(S(=O)(=O)Cc3ccccc3F)ncc2Cl)s1`, with -5.79%; and `COc1nnc(-c2ccc(N3CCOCC3)c(NC(C)=O)c2)c2ccccc12`, with -1.4%; and `O=C(COc1ccc(Br)cc1)Nc1ccc(N2CCOCC2)cc1N1CCOCC1`, with -7.56%.
Then `Cn1c(CCN2CCCCC2)nc2cc(NC(=O)COc3ccc(Cl)cc3)ccc21`, with -84.8%; and `CC(=O)Nc1ccc(NC(=O)CSc2ccc3nnc(-c4ccccn4)n3n2)cc1`, with 17.7%; and `CC1C(=O)N2CCCc3cc(NC(=O)COc4ccc(Cl)cc4)cc1c32` (centres unmarked), with -40.2%.
The value for `COc1cccc(NC(=O)CN(C)C(C)C(=O)Nc2ccc(S(=O)(=O)N3CCCC3)cc2)c1` (centres unmarked) was -0.933%; that for `O=C(c1cc([N+](=O)[O-])ccc1N1CCOCC1)N1CCOCC1` was 18.1%; that for `CCC(C)n1c(SCC(=O)Nc2ccccc2C(F)(F)F)nc2ccsc2c1=O` (centres unmarked) was -14%.
As for `COc1ccc(C(CNC(=O)c2cc(S(=O)(=O)N3CCCC3)ccc2Cl)N2CCCC2)cc1` (centres unmarked), the “hERG current change (%, negative = inhibition) at 10uM” value is -31.6%.
The value for `O=C(CSc1ccc2nnc(-c3ccc(F)cc3)n2n1)NCc1ccco1` was -21.7%; that for `O=C(NC(=S)Nc1ccc(CN2CCCCC2)cc1)c1cccc(OCc2ccccc2)c1` was -5.83%.
Then `COC(=O)CC1=C(C(=O)OC)C2(C(=O)N(C)c3ccccc32)C(C#N)=C(N)O1` (centres unmarked), with 14.7%; and `COc1ccc(Cn2nnnc2C(c2ccc3ncccc3c2)N2CCN(C3CCCCC3)CC2)cc1` (centres unmarked), with -82.8%.
The value for `CN(C)CCn1c2c(c(SCC(=O)Nc3nccs3)nc1=O)CCCC2` was -30%; that for `CCc1ccc2c(c1)C(c1ccc([N+](=O)[O-])cc1)=NNC(c1ccc(F)cc1)=N2` was -7.54%.
Consider `Nc1cnc(Nc2ccc(Br)cc2)nc1N.O=S(=O)(O)O`, for which the “hERG current change (%, negative = inhibition) at 10uM” value is on record as -8.72%.
With `O=C(c1ccccc1)N(Cc1ccc(F)cc1)Cc1nc2ccccc2c(=O)[nH]1`, the “hERG current change (%, negative = inhibition) at 10uM” value turned out to be -35%.
Then `O=C(NNC(=S)NC(=O)c1ccccc1)c1ccc(O)cc1`, with 24.7%; and `Fc1ccc(N2CCN(c3nc(CN4CCOCC4)nc4scc(-c5ccccc5)c34)CC2)cc1`, with -5.05%; and `CCn1c(=O)c2sccc2n(Cc2ccc(C)cc2)c1=O`, with 26%.
In the case of `CCCN(CC(=O)Nc1ccccc1C)C(=O)COc1c(C)cccc1C`, the “hERG current change (%, negative = inhibition) at 10uM” value was -4.72%.
For `C/C(NC(=O)c1ccccc1)=C1/C(=O)CC2C1C2(C)C` (centres unmarked), the “hERG current change (%, negative = inhibition) at 10uM” value is 2.15%.
Then `CCN(CC)CCn1c(=N)n(CC(O)COc2cccc(C)c2)c2ccccc21.Cl` (centres unmarked), with -65.2%; and `CCCN1CCN(S(=O)(=O)c2cn(C)nc2C)CC1`, with 22%.
Regarding `CC1CN(C)C(C)C/C1=N\Oc1ccc([N+](=O)[O-])cc1.Cl` (centres unmarked), the “hERG current change (%, negative = inhibition) at 10uM” value is -78.6%.
On to `C=CCNC(=O)/C(=C/c1cccc([N+](=O)[O-])c1)NC(=O)c1ccco1`, for which the “hERG current change (%, negative = inhibition) at 10uM” value stood at -27.5%.
The value for `CCOC(=O)C1CCCN(C(=O)CCCn2nnnc2CN2CCC(C)CC2)C1` (centres unmarked) was -8.13%; that for `Clc1ccc2c(NCc3ccccn3)ccnc2c1` was -39.7%; that for `COc1ccc(C(=O)/C=C/c2cccc(OCc3ccccc3)c2)cc1CSCC(=O)O` was 7.09%.
On to `COc1ccc(Cn2c(CCC(=O)Nc3ccccc3OC)nc3cccnc32)cc1`, for which the “hERG current change (%, negative = inhibition) at 10uM” value is given as -3.79%.
The value for `N#C/C(=C/c1ccc(Sc2nc3ccccc3[nH]2)o1)c1cccc(Br)c1` was 21.3%.
Then `COc1ccc(OCCN2CCN(C3CC(=O)N(CCC(C)C)C3=O)CC2)cc1` (centres unmarked), with -63.4%; and `O=C(c1ccc2c(c1)OCO2)N1CCN(c2ccc(C(F)(F)F)cn2)CC1`, with -55.6%.
Take `Cc1ccc(C(=O)c2ccccc2C(=O)OCC(=O)NCCc2ccc(Cl)cc2Cl)cc1`: the “hERG current change (%, negative = inhibition) at 10uM” value was -9.96%.
Then `CC(=O)c1ccc(NC(=O)C(C)N(C)CC(=O)Nc2cccc(F)c2)cc1` (centres unmarked), with -17.3%.
